Measurements from PubChem BioAssay AID1347414 (National Center for Advancing Translational Sciences (NCATS), 2020).
Results filed as inconclusive are left out. Values without a mark were called inactive. Active and inactive are the calls of the source. Calls come from the whole dose curve; as a rule, active = well fitted inhibition curve with a large enough effect; inconclusive = small, poorly fitted or top-dose-only effect; inactive = no such curve, though single readings can be large or run the other way. Numbered stars: 1 amine (or outer) side, 2 acyl side, 3 side chain; on linkers, the order of the positions; unused ones are H or OH. Bridge positions count the residues as written; N and C are the ends. Square brackets hold non-standard residues; d marks the D form. Peptide text beside a SMILES is read from it. I, II: the chains in the order shown. Actinocin(9to1) = Cc1c2oc3c(C)ccc(C(=O)[*:1])c3nc-2c(C(=O)[*:2])c(N)c1=O; NMeV = CN[C@H](C(=O)O)C(C)C; Sar = CNCC(=O)O

assay: qHTS to identify inhibitors of the type 1 interferon - major histocompatibility complex class I in skeletal muscle: Secondary screen by immunofluorescence; conditions: C25cl48 myoblasts, IFN-b induced HLA-ABC immunofluorescence, 24 h, Viability; series mostly up to 49.8 µM; activity change, negative = inhibition: at the top concentration; note: nearly all actives have a fitted effect of over 70% in size;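 for activity change, negative = inhibition: digitonin at 100 µM served as the cytotoxic control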
Method in brief: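 Immortalized human myoblasts C25cl48 were stimulated with 4.0 ng/ml IFN-beta and exposed to an 11-point 1:3 compound titration, top 50 uM, for 24 h at 37 C. They were then fixed and immunostained for HLA-ABC, and quantified by laser scanning cytometry.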
% is set by controls: 0 for no effect and ±100 for the full control effect; potency is the fitted concentration of half-maximal effect.

SMILES	activity change, negative = inhibition	Potency
CC[C@H](CC#N)OC(=O)N[C@@H](C)c1cccc(NC(=O)Nc2ccc(-c3cnco3)c(OC)c2)c1	-3.25%	–
CN(Cc1ccc(/C=C/C(=O)NO)cc1)CC12CC3CC(CC(C3)C1)C2	-7.65%	–
CC(=O)NCC(=O)N1[C@@H]2CC[C@H]1c1ccc(Nc3ncc(C(F)(F)F)c(NC4CCC4)n3)cc12	-12.4%	–
CC(=O)c1cnc2ccc(-c3cc(Cl)c(O)c(Cl)c3)nc2c1NC1CCC(CN(C)C)CC1 (configuration not stated)	–	14.5 µM (active)
Cc1cc2c(cc1CC(=O)c1sccc1S(=O)(=O)Nc1onc(C)c1Cl)OCO2	2.91%	–
COc1ccc(-c2nc(N3CCOCC3)c3sc(CN(C)c4ncc(C(=O)NO)cn4)cc3n2)cn1	-4.79%	–
Cc1c2oc3c(C)ccc(C(=O)N[C@@H]4C(=O)N[C@H](C(C)C)C(=O)N5CCC[C@H]5C(=O)N(C)CC(=O)N(C)[C@@H](C(C)C)C(=O)O[C@@H]4C)c3nc-2c(C(=O)N[C@@H]2C(=O)N[C@H](C(C)C)C(=O)N3CCC[C@H]3C(=O)N(C)CC(=O)N(C)[C@@H](C(C)C)C(=O)O[C@@H]2C)c(N)c1=O (I: T[dV]P[Sar][NMeV] / II: T[dV]P[Sar][NMeV]; ester I:1-I:C, II:1-II:C; linker I:N-II:N via Actinocin(9to1))	-2.59%	–
CCOC(=O)C1=C(C)NC2=C(C(=O)CC(C)(C)C2)C1c1ccc(-c2ccccc2)cc1 (configuration not stated)	13%	–
CN1CCN(c2cccc(Nc3nc4c(-c5ccc(S(C)(=O)=O)cc5)cccn4n3)c2)CC1	-24.5%	–
CC(C)c1cc(CNc2nc(Nc3cc(C4CC4)[nH]n3)cc(N3CCN(C)CC3)n2)on1	-19.3%	–
CC(C)(C)CC(=O)OCC(=O)[C@@]1(O)CC[C@H]2[C@@H]3CCC4=CC(=O)C=C[C@]4(C)[C@H]3[C@@H](O)C[C@@]21C	-16.5%	–
O=C(/C=C\n1cnc(-c2cc(C(F)(F)F)cc(C(F)(F)F)c2)n1)NNc1cnccn1	-8.84%	–
CNC(=O)c1cc(Oc2ccc(NC(=O)Nc3cc(C(C)(C)C)nn3-c3ccc4ncccc4c3)c(F)c2)ccn1	-10.6%	–
Cn1cc(CNCC2CCN(c3ncc(C(=O)NO)cn3)CC2)c2ccccc21	13.2%	–
CC1(COc2ccc3c(c2)ncn3-c2ccc3cccc(N4CCC(N)CC4)c3n2)COC1	–	7.26 µM (active)
CCCCC(=O)OCC(=O)[C@H]1[C@H](C)C[C@H]2[C@@H]3C[C@H](F)C4=CC(=O)C=C[C@]4(C)[C@@]3(F)[C@@H](O)C[C@@]21C	15.7%	–
CCNC(=O)c1noc(-c2cc(C(C)C)c(O)cc2O)c1-c1ccc(CN2CCOCC2)cc1	23.3%	–
CN1CC[C@H](c2c(O)cc(O)c3c(=O)cc(-c4ccccc4Cl)oc23)[C@H](O)C1	-1.82%	–
COc1cc(F)ccc1-c1ncnc(Nc2cccc(CS(C)(=N)=O)c2)n1 (configuration not stated)	4.68%	–

SMILES	activity change, negative = inhibition	Potency
O=C1CN2Cc3c(ccc(Cl)c3Cl)N=C2N1	0%	–
C[C@@]12O[C@@H](C[C@]1(O)CO)n1c3ccccc3c3c4c(c5c6ccccc6n2c5c31)CNC4=O	-15.3%	–
C1=C/COCc2cc(ccc2OCCN2CCCC2)Nc2nccc(n2)-c2cccc(c2)COC/1	–	11.5 µM (active)
CN1CCN(C(=O)c2ccc3cc(CCNc4ncnc5ccc(C#N)cc45)ccc3c2)CC1	3.61%	–
Cc1ccc(NC(=O)NCc2ccc3c(c2)CN(C2CCC(=O)NC2=O)C3=O)cc1Cl (configuration not stated)	9.81%	–
CC(C)c1cc(-c2n[nH]c(=O)n2-c2ccc3c(ccn3C)c2)c(O)cc1O	3.75%	–
CC(=O)Nc1ccc([C@H](C)C(=O)Nc2ncc(C(C)C)s2)cc1	7.22%	–
CC(=O)Oc1ccc(C2(c3ccc(OC(C)=O)cc3)C(=O)Nc3ccccc32)cc1	12.6%	–
Nc1ccccc1NC(=O)c1ccc(CNc2nccc(-c3cccnc3)n2)cc1	-4.92%	–
Cc1cc(Nc2cc(NC(=O)c3c(Cl)cccc3Cl)ccn2)nc(N)n1	-8.56%	–
CC(C)c1c2cc(-c3ccnc(NC4CCC(NC5CCOCC5)CC4)n3)ccc2nn1C (configuration not stated)	-7.1%	–
CCOc1cc2ncc(C#N)c(Nc3ccc(F)c(Cl)c3)c2cc1NC(=O)/C=C/CN(C)C	–	16.2 µM (active)
COc1cccc2c1C(=O)c1c(O)c3c(c(O)c1C2=O)C[C@@](O)(/C(CO)=N/NC(=O)CCCCCN1C(=O)C=CC1=O)C[C@@H]3O[C@H]1C[C@H](N)[C@H](O)[C@H](C)O1	3.1%	–
CC(=O)OCC(=O)[C@@]12OC(C)(C)O[C@@H]1C[C@H]1[C@@H]3C[C@H](F)C4=CC(=O)C=C[C@]4(C)[C@@]3(F)[C@@H](O)C[C@@]12C	-0.722%	–
COC(=O)C[C@](O)(CCCC(C)(C)O)C(=O)O[C@@H]1C(OC)=C[C@]23CCCN2CCc2cc4c(cc2[C@H]13)OCO4	25.5%	–
CS(=O)(=O)N1CCC(NC(=O)c2[nH]ncc2NC(=O)c2c(Cl)cccc2Cl)CC1	-1.09%	–
CC(C)C[C@H](NC(=O)CNC(=O)c1cc(Cl)ccc1Cl)B1OC(=O)CC(CC(=O)O)(C(=O)O)O1 (some centres not stated)	-1.81%	–
COc1cccc2c1C(=O)c1c(O)c3c(c(O)c1C2=O)C[C@@](O)(C(=O)CO)C[C@@H]3O[C@H]1C[C@H](N)[C@@H](O)[C@H](C)O1	8.44%	–
